# Data from PubChem BioAssay (Tox21).
# Records with an inconclusive call do not appear. A call without a number means that no potency is given here. Unmarked numbers belong to inactive results. Active and inactive are the calls of the source. The call rests on the fitted dose curve.
# Target: Beta-2 adrenergic receptor (Homo sapiens) (UniProt P07550)
# Assay: Adrenergic beta2 receptor (ADRB2) small molecule agonists, cell-based qHTS assay (AID 1963593);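 further: CHO cells stably overexpressing human ADRB2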
# Details: CHO-ADRB2 cells, cAMP HTRF, 30 min; series mostly up to 92.4 µM
# Summary of the method: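 CHO cells stably over-expressing ADRB2 were plated overnight at 37C, then dosed with compounds plus a stimulation mix containing 100uM IBMX and 25uM Ro-20-1724 for 0.5hr at room temperature. cAMP was measured by HTRF competition, 1hr.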
# Sequence of Beta-2 adrenergic receptor (Homo sapiens) (P07550 whole entry, looked up): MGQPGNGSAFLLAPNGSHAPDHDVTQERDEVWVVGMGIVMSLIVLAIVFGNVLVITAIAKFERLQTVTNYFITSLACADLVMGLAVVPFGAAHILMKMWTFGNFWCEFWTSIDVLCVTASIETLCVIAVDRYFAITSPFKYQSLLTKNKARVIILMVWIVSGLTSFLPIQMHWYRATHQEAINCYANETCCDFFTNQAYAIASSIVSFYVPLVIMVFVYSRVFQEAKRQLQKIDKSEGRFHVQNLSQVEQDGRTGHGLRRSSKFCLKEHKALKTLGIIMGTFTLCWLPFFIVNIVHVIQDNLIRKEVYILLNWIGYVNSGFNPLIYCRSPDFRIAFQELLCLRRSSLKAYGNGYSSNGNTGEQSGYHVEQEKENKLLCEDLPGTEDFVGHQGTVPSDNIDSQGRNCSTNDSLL
Structure (SMILES),Potency,activation
COc1ccc2c3c1O[C@H]1[C@H](O)CC[C@H]4[C@@H](C2)N(C)CC[C@@]341,inactive,
O=C(O)C(Cl)(Cl)Br,inactive,
ClC(Cl)(Cl)Br,inactive,
CC1(C)C(C=C(Cl)Cl)C1C(=O)OC(C#N)c1cccc(Oc2ccccc2)c1 (centres undefined),inactive,
Cc1nn(-c2cc(NS(C)(=O)=O)c(Cl)cc2Cl)c(=O)n1C(F)F,inactive,
O=P(OCCCl)(OCCCl)OCCCl,inactive,
c1nc[nH]n1,inactive,
N#CC(c1ccccc1)c1ccccc1,inactive,
Cc1cc(Cl)ccc1O,inactive,
CNC(=O)Oc1cccc2ccccc12,inactive,
Nc1ccncc1,inactive,
COC(=O)c1cncn1C(C)c1ccccc1 (centres undefined),inactive,
CC(C)[N+](C)(CCC(C(N)=O)(c1ccccc1)c1ccccc1)C(C)C,inactive,
COS(=O)(=O)OC,inactive,
O=C(Cc1ccccc1)c1ccccc1,inactive,
CCCCCCCCCCBr,inactive,
CC1=C2[C@H]3OC(=O)[C@@H](C)[C@@H]3CC[C@@]2(C)C=CC1=O,inactive,
CCN(CC)C1CCCCC1,inactive,
c1ccc2c(c1)sc1ccccc12,inactive,
CC(C)CCCCCCOC(=O)c1ccccc1C(=O)OCCCCCCC(C)C,inactive,
C#CCOC(=O)/C=C(C)/C=C/CC(C)CCCC(C)C (centres undefined),inactive,
N#CCBr,inactive,
C=CCN(CC=C)C(=O)C(Cl)Cl,inactive,
N#Cc1cc([N+](=O)[O-])ccc1N,inactive,
Clc1nc(Cl)nc(Nc2ccccc2Cl)n1,inactive,

Structure (SMILES),Potency,activation
[CH3][Sn]([Cl])([Cl])[Cl],inactive,
CCCCN=C=O,inactive,
CN(C)CCc1ccc(O)cc1,inactive,
c1ccc(-c2ccccc2)cc1,inactive,
CCC(=O)OC1(c2ccccc2)CCN(C)CC1,inactive,
Clc1ccc(C(Cl)(Cl)Cl)c(Cl)c1,inactive,
[P]#[In],inactive,
O=[N+]([O-])c1ccccc1O,inactive,
CCCCC(CC)COC(=O)c1c(Br)c(Br)c(Br)c(Br)c1C(=O)OCC(CC)CCCC (centres undefined),inactive,
c1ccc(-c2cccc(-c3ccccc3)c2)cc1,inactive,
CCCC(C)(COC(N)=O)COC(N)=O,inactive,
CN(C)C(=O)Nc1ccc(Cl)cc1,inactive,
CC(=O)C(C)(C)C,inactive,
O=NN1CCCCCCC1,inactive,
CNC,inactive,
COC(C)(C)C,inactive,
O=c1c2ccccc2c(=O)c2c1cc(Cl)c1[nH]c3c([nH]c12)c(Cl)cc1c(=O)c2ccccc2c(=O)c13,inactive,
CC(=O)CC(c1ccc(Cl)cc1)c1c(O)c2ccccc2oc1=O (centres undefined),inactive,
Cc1ccc(N=C=O)cc1N=C=O,inactive,
O=S(=O)(c1ccccc1)c1ccccc1,inactive,
CCC(Br)(CC)C(=O)NC(N)=O,inactive,
Nc1ccc(Oc2ccc(N)cc2)cc1,inactive,
CC(=NC#N)N(C)Cc1ccc(Cl)nc1,inactive,
OCCCl,inactive,
C1CCC(NC2CCCCC2)CC1,inactive,

Structure (SMILES),Potency,activation
CCCCCBr,inactive,
CC(C)C(=O)OCC(C)(C)C(OC(=O)C(C)C)C(C)C (centres undefined),inactive,
O=C(O)C(F)(F)C(F)(F)C(F)(F)C(F)(F)C(F)(F)C(F)(F)C(F)(F)C(F)(F)F,inactive,
O=[N+]([O-])O[C@H]1CO[C@H]2[C@@H]1OC[C@H]2O[N+](=O)[O-],inactive,
CC(C)(C)OOC(C)(C)CCC(C)(C)OOC(C)(C)C,inactive,
N#CCCC#N,inactive,
CCC(C)(C#N)N=NC(C)(C#N)CC (centres undefined),inactive,
CCC(=O)Nc1ccc(Cl)c(Cl)c1,inactive,
O=c1[nH]c(=O)[nH]c(=O)[nH]1,inactive,
ClCCBr,inactive,
CNC(=O)Oc1c(C(C)(C)C)cc(C)cc1C(C)(C)C,inactive,
Cc1ncc(CNC(=O)N(CCCl)N=O)c(N)n1,inactive,
C=CCOC(N)=O,inactive,
Cc1ccc2cc(C)ccc2c1,inactive,
Brc1c(Br)c(Br)c(Oc2c(Br)c(Br)c(Br)c(Br)c2Br)c(Br)c1Br,,-14.9% [at 19 µM]
CC(C)(Cl)Cl,inactive,
C=C(C)C(=O)OCC(CC)CCCC (centres undefined),inactive,
CC(C)(C)C(=O)CCl,inactive,
CC(C(=O)c1ccccc1)N(C)C (centres undefined),inactive,
c1ccc2c(c1)CCCC2,inactive,
CN(C)P(=O)(N(C)C)N(C)C,inactive,
c1ccc(N=Nc2ccccc2)cc1,inactive,
COc1cc(N)c(Cl)cc1C(=O)NC1CN2CCC1CC2 (centres undefined),inactive,
FC(F)(F)c1ccc(Cl)cc1,inactive,
